Results taken from PubChem BioAssay.
Results filed as inconclusive are left out. Activity calls are given as the source filed them. Cut-off read from the data, not from the text of the source, unless noted: active = inhibition above about 30%; inactive = the rest.

Legend:
[1] = reducers of endogenous Her2 protein level, primary screen, SKBR3 breast tumor cells, AlphaScreen, ATP viability (AID 461;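 active = Her2 level under about 52% in both replicate screens, with viability over 70% of control, limit read from the data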;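 for Her2 level: lower value means less Her2 protein in the cells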;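 for viability: percent of carrier control wells set as 100% viability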); conditions: 18-24 h, measured here: SKBR3 viability, ATP luminescence, at 10 µM
[2] = target: Receptor tyrosine-protein kinase erbB-2 (Homo sapiens) (UniProt P04626); assay: as above; conditions: 18-24 h, at 10 µM, stronger effect = lower value
Chain of Receptor tyrosine-protein kinase erbB-2 (Homo sapiens) (P04626 whole entry, looked up): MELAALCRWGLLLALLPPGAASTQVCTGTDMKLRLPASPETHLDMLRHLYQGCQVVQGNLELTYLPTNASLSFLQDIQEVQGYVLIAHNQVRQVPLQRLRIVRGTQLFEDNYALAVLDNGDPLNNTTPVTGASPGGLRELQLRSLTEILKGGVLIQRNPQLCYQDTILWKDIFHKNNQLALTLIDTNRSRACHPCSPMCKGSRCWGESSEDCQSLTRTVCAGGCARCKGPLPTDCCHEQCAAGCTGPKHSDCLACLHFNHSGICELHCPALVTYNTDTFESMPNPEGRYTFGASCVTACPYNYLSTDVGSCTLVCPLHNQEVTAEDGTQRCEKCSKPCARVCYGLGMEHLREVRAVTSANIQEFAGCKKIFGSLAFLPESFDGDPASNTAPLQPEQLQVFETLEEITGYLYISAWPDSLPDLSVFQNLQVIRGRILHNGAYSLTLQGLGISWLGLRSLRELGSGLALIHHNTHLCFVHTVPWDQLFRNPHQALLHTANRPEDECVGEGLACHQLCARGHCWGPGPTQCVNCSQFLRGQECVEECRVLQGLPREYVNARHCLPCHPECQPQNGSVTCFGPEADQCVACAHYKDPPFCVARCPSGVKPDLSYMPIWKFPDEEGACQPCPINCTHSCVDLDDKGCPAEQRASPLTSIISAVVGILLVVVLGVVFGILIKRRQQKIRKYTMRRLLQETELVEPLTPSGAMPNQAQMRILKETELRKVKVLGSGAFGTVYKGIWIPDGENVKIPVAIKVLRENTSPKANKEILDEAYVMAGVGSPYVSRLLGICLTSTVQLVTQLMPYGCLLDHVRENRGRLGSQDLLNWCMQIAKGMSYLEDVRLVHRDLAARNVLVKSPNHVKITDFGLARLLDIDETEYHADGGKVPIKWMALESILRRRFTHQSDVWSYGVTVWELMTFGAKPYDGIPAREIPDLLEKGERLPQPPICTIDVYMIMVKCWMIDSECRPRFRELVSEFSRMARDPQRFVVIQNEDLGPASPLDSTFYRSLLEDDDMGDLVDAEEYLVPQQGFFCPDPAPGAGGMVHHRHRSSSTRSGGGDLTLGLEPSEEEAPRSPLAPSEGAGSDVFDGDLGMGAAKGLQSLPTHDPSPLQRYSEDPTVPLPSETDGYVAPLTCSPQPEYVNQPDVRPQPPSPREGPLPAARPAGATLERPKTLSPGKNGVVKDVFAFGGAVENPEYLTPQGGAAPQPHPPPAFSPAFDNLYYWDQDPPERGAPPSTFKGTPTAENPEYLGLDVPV

[3] = SK-BR-3 cell growth inhibitors, pilot screen, 24 h, human (AID 572;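 active = viability at or below 10% of carrier control in both of two separate runs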;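 note: compound exposure lasted between 18 and 24 h rather than exactly 24 h; 100% = carrier-treated control wells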); conditions: SK-BR-3 viability, CellTiter-Glo luminescence, at 10 µM, stronger effect = lower value
[4] = HUVEC growth inhibition – cell-based, human, primary screen (AID 575;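 active = viability at or below 30% in both replicate assays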;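 note: 100% = median of untreated cell wells with 0.1% DMSO on each plate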); conditions: HUVEC proliferation, CellTiter-Glo luminescence, 72 h; at 10 µM; stronger effect = lower value
[5] = growth inhibitors of H69AR lung tumor, primary screen, human, duplicate replicates (AID 580;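 active = viability at or under a set limit in both replicates, limit being median viability minus 3 SD, cut at about 48% in these data, passing the limit was not always enough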;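 note: 100% = mean luminescence of untreated wells and 0% = no signal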); conditions: H69AR lung tumor cells viability, ATP luminescence, 72 h; at 10 µM; stronger effect = lower value
[6] = reversal of MRP1-mediated doxorubicin resistance, pilot screen, H69AR cells, doxorubicin co-treatment (AID 601;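 active = viability loss from added drug above about 55%, and viability with drug at most 40%, in both replicates, limit read from the data, passing the limit was not always enough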); conditions: CellTiter-Glo, 72 h, at 10 µM; for differential viability (reversal): stronger effect = higher value
[7] = 384-well plate pilot, post-Golgi transport modulator project, inhibition of yeast transport mutant growth (AID 636; in the data active = inhibition above about 31%); conditions: absorbance 615 nm, about 18 h, stronger effect = higher value
[8] = growth suppression of yeast trafficking mutant, preliminary HTS, modulators of trafficking downstream of Golgi apparatus project, 1536-format plate, OD 615 nm (AID 637); conditions: yeast transport mutant growth, absorbance 615 nm, 18 h; stronger effect = higher value
[9] = OD615 S. cerevisiae growth inhibition, permissive medium, pilot counter-assay, permissive growth control for S. cerevisiae lifespan shortening project (AID 705;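 active = growth inhibition above 25% in both replicates, a cutoff set 3 SD above the mean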); conditions: OD615, 24 h, at 10 µM, stronger effect = higher value
[10] = Restrictive medium S. cerevisiae growth inhibition, OD615, pilot screen of yeast lifespan reduction project, restrictive growth control (AID 706;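 active = growth inhibition above a set limit, 3 SD over mean compound inhibition, in both replicates, cut at about 43% in these data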;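 note: modified DeaD lifespan yeast strain shifted to restrictive glucose medium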); conditions: OD615, 48 h, at 10 µM, stronger effect = higher value
[11] = viability gain of MRP-1-high H69AR cells under doxorubicin, pilot screen, MRP-1 activator project, CellTiter-Glo, duplicate (AID 807;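 active = viability increase at or above a cutoff of the median across tested compounds plus 3 SD, cut at about 8.5% in these data, passing the limit was not always enough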;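 note: compound pretreatment 18-22 h then 72 h combined with doxorubicin; 0% = doxorubicin alone and 100% = vehicle without doxorubicin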); conditions: H69AR viability with doxorubicin, CellTiter-Glo luminescence; at 10 µM; stronger effect = higher value
[12] = growth suppression of PTEN-deleted HCT116, pilot screen, cell-based, HCT116 clonal line, CellTiter-Glo (AID 824;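 active = viability at or below 27.92% in each of two runs, the all-compound median minus 4 SD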;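 note: 0% = 20 µM Hyamine control and 100% = vehicle cell control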); conditions: 60 h, at 10 µM, stronger effect = lower value
[13] = inhibitors of the yeast RAM network, pilot screen, dse1pr::URA3 reporter, 5-FOA selection (AID 869;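 active = inhibition over a set limit, the all-compound mean plus 3 SD, in both replicate runs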;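 note: 0% = DMSO wells with no growth and 100% = 10 µM 1-NA-PP1 with full growth; RAM network block rescues cells from 5-FOA so hits raise OD615 growth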); conditions: S. cerevisiae dse1pr::URA3 5-FOA growth, OD615, 2 d; at 10 µM; stronger effect = higher value; strain carries analog-sensitive mutant Cbk1 kinase
[14] = RAM signaling pathway blockade in yeast – S. cerevisiae, Pdr1DBD-CYC8 efflux-inhibited sensitized strain, primary screen (AID 1298;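 active = RAM network inhibition above 8.4% in each of two replicates, 3 SD over the compound average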;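 note: 0% = DMSO untreated cells without growth and 100% = 10 µM 1-NA-PP1 full growth; higher means more yeast growth rescued from 5-FOA killing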); conditions: S. cerevisiae cbk1-as DSE1-URA3 strain, 5-FOA growth OD615, 2 d; at 50 µM; stronger effect = higher value
[15] = growth suppression of beta-catenin knockout HCT116, pilot screen, human colon tumor cells (AID 823;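 active = cell viability at or below a set limit in both duplicate runs, the limit being the all-compound median minus 4 SD, cut at about 23% in these data, passing the limit was not always enough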;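 note: 0% = wells killed by 20 µM Hyamine and 100% = untreated DMSO cell wells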); conditions: CellTiter-Glo, 60 h, at 10 µM, stronger effect = lower value
[16] = H69AR cells + 2 uM doxorubicin, measured here: viability with 2 uM doxorubicin, stronger effect = lower value
[17] = H69AR cells, compound alone cytotoxicity

Row | Structure (SMILES) | viability [1] | Her2 level [2] | viability [3] | viability [4] | viability [5] | differential viability (reversal) ([6]; H69AR cells + 2 uM doxorubicin) | viability [6, 16] | viability [6, 17] | inhibition [7] | inhibition [8] | growth inhibition [9] | growth inhibition [10] | viability increase [11] | viability [12] | inhibition [13] | RAM network inhibition [14] | viability [15]
1 | O=C(CSC1=NCCS1)NCc1ccco1 | 84% | 108% (inactive) | 84% (inactive) | 80.6% (inactive) | 90.1% (inactive) | 1.28% (inactive) | 88.8% | 90.1% | -0.54% (inactive) | 26.5% (inactive) | 6.88% (inactive) | 47.7% (active) | -3.56% (inactive) | 100% (inactive) | 2.73% (inactive) | 3.89% (inactive) | –
2 | O=C(CCS(=O)(=O)c1cccc2nsnc12)NCc1ccccc1 | 93.5% | 116% (inactive) | 93.5% (inactive) | 91.2% (inactive) | 106% (inactive) | 17.4% (inactive) | 88.9% | 106% | -3.01% (inactive) | -4.6% (inactive) | -12.7% (inactive) | -4.2% (inactive) | -2.9% (inactive) | 105% (inactive) | 1.31% (inactive) | 1.65% (inactive) | –
3 | COC(=O)C1(C(F)(F)F)N=C2Sc3ccccc3N2C(N2CCOCC2)=N1 (stereo not given) | 91% | 89% (inactive) | 91% (inactive) | 81.5% (inactive) | 92.5% (inactive) | -0.935% (inactive) | 93.4% | 92.5% | -5.73% (inactive) | 5.17% (inactive) | -9.31% (inactive) | -10% (inactive) | -1.24% (inactive) | 53.8% (inactive) | 1.03% (inactive) | 2.93% (inactive) | –
4 | CCOCCCNC(=O)C(c1ccccc1)N(Cc1ccc2c(c1)OCO2)C(=O)CNC(C)=O (stereo not given) | 100% | 108% (inactive) | 100% (inactive) | 97.7% (inactive) | 105% (inactive) | 2.97% (inactive) | 102% | 105% | -6.3% (inactive) | 1.59% (inactive) | 3.28% (inactive) | -2.68% (inactive) | -3.36% (inactive) | – | 0.43% (inactive) | 1.52% (inactive) | 98.6% (inactive)
5 | CCOC(=O)Cn1nc(-c2ccc(Cl)cc2)cc1N | 78% | 116% (inactive) | 78% (inactive) | 91.8% (inactive) | 101% (inactive) | 18% (inactive) | 83.1% | 101% | -7.95% (inactive) | -0.48% (inactive) | -8.98% (inactive) | 2.33% (inactive) | 0.37% (inactive) | – | 1.88% (inactive) | 5.56% (inactive) | 102% (inactive)
6 | Clc1ss/c(=N\c2ccccn2)c1Cl | 100% | 77% (inactive) | 100% (inactive) | 77.8% (inactive) | 76.6% (inactive) | 4.38% (inactive) | 72.3% | 76.6% | -9.18% (inactive) | 2.06% (inactive) | 3.12% (inactive) | 19.3% (inactive) | -5.42% (inactive) | 96.8% (inactive) | 1.77% (inactive) | 3.89% (inactive) | –
7 | CC(O)CN1C(=O)C(CC(=O)Nc2ccc(Cl)cc2)SC1=Nc1ccccc1 (stereo not given) | 97% | 101% (inactive) | 97% (inactive) | 57% (inactive) | 66.4% (inactive) | -10.2% (inactive) | 76.6% | 66.4% | -6.99% (inactive) | -7.94% (inactive) | -9.07% (inactive) | -7.22% (inactive) | -3.6% (inactive) | 59.2% (inactive) | 2.45% (inactive) | 6.03% (inactive) | –
8 | Cc1ccc(N(C(=O)C2CCC(=O)N2)C2(C(=O)NC3CCCCC3)CCCCC2)cc1 (stereo not given) | 110% | 99% (inactive) | 110% (inactive) | 108% (inactive) | 98.4% (inactive) | 3.47% (inactive) | 94.9% | 98.4% | -0.55% (inactive) | -0.79% (inactive) | -9.55% (inactive) | -6.46% (inactive) | -2.37% (inactive) | 92.9% (inactive) | 2.28% (inactive) | 1.79% (inactive) | –
9 | CC1(C)CC(=O)CC(C2(O)C(=O)N(Cc3ccccc3)c3ccccc32)O1 (stereo not given) | 99.5% | 82.5% (inactive) | 99.5% (inactive) | 78.3% (inactive) | 44% (active) | -12.7% (inactive) | 56.7% | 44% | 1.2% (inactive) | -4.75% (inactive) | -7.38% (inactive) | 4.87% (inactive) | -5.63% (inactive) | 44.2% (inactive) | 1.98% (inactive) | 1.36% (inactive) | –
10 | Cc1ccc(C(C(=O)NC2CCCCC2)N2CCOCC2)cc1 (stereo not given) | 95% | 100% (inactive) | 95% (inactive) | 106% (inactive) | 95.8% (inactive) | 4.12% (inactive) | 91.7% | 95.8% | -5.89% (inactive) | -4.13% (inactive) | -9.79% (inactive) | -10.3% (inactive) | -2% (inactive) | 89.3% (inactive) | 1.07% (inactive) | 7.79% (inactive) | –
11 | C(/CCc1ccccc1)=N\n1cnnc1 | 105% | 94.5% (inactive) | 105% (inactive) | 117% (inactive) | 99% (inactive) | 9.93% (inactive) | 89.1% | 99% | -5.07% (inactive) | 8.03% (inactive) | -14.7% (inactive) | 1.89% (inactive) | -1.24% (inactive) | – | 0.44% (inactive) | 5.92% (inactive) | 102% (inactive)
12 | CCOc1ccc(-c2nnc(N(CC)C(=O)C3CCC3)s2)cc1 | 87.5% | 72% (inactive) | 87.5% (inactive) | 98.5% (inactive) | 83.7% (inactive) | 5.45% (inactive) | 78.3% | 83.7% | -4.21% (inactive) | -3.97% (inactive) | -4.38% (inactive) | 7.03% (inactive) | -1.68% (inactive) | 84.6% (inactive) | 0.825% (inactive) | 0.26% (inactive) | –
13 | CCOc1ccc(-c2nnc3sc(-c4c(OC)cccc4OC)nn23)cc1 | 126% | 84% (inactive) | 126% (inactive) | 86.5% (inactive) | 86.2% (inactive) | 1.34% (inactive) | 84.8% | 86.2% | -5.87% (inactive) | 10.5% (inactive) | -0.61% (inactive) | 8.15% (inactive) | -5.89% (inactive) | 71.3% (inactive) | 2.04% (inactive) | 4.81% (inactive) | –
14 | Cc1cc(N2CCOCC2)nc2ccc(NC(=O)C3CCC(C)CC3)cc12 (stereo not given) | 73.5% | 110% (inactive) | 73.5% (inactive) | 62.5% (inactive) | 76.3% (inactive) | -9.34% (inactive) | 85.7% | 76.3% | -0.27% (inactive) | -6.67% (inactive) | -11.1% (inactive) | 0.545% (inactive) | -4.21% (inactive) | 81% (inactive) | 1.95% (inactive) | 4.29% (inactive) | –
15 | COc1ccc(C(C(=O)NC2CCCCC2)N2CCC3(CC2)OCCO3)cc1 (stereo not given) | 86% | 98% (inactive) | 86% (inactive) | 114% (inactive) | 100% (inactive) | 6.97% (inactive) | 93.5% | 100% | -7.81% (inactive) | 5.71% (inactive) | -7.27% (inactive) | -6.88% (inactive) | -2.42% (inactive) | 88.8% (inactive) | 2.62% (inactive) | 2.77% (inactive) | –
16 | CC(=O)c1cccc(NC(=O)CCNS(=O)(=O)c2cccc3nsnc23)c1 | 86% | 78% (inactive) | 86% (inactive) | 95.6% (inactive) | 106% (inactive) | 11.8% (inactive) | 94.5% | 106% | -6.58% (inactive) | 6.19% (inactive) | -5.2% (inactive) | -11% (inactive) | -2.11% (inactive) | 93.5% (inactive) | 1.73% (inactive) | 2% (inactive) | –
17 | CCC(C)(NC(=O)CNC(C)=O)C(=O)NC1CCCCC1 (stereo not given) | 130% | 108% (inactive) | 130% (inactive) | 105% (inactive) | 94% (inactive) | -3.05% (inactive) | 97.1% | 94% | -5.48% (inactive) | -9.52% (inactive) | -15.5% (inactive) | -3.8% (inactive) | -1.92% (inactive) | 97.7% (inactive) | 2.88% (inactive) | -0.83% (inactive) | –
18 | O=C(c1cnccn1)N(c1ccccc1)C1(C(=O)NC2CCCC2)CCCCC1 | 118% | 106% (inactive) | 118% (inactive) | 96% (inactive) | 99.1% (inactive) | -2.94% (inactive) | 102% | 99.1% | -8.77% (inactive) | -1.75% (inactive) | -9.55% (inactive) | -12.1% (inactive) | -1.49% (inactive) | 96% (inactive) | 1.56% (inactive) | 3.39% (inactive) | –
19 | O=C1CCCC2=C1C(c1cccs1)n1nc(SCc3ccccc3F)nc1N2 (stereo not given) | 85% | 99.5% (inactive) | 85% (inactive) | 65.5% (inactive) | 81.7% (inactive) | 66.1% (active) | 15.6% | 81.7% | -0.27% (inactive) | 10.2% (inactive) | -6.56% (inactive) | -6.42% (inactive) | -5.19% (inactive) | 68.4% (inactive) | 1.23% (inactive) | 3.02% (inactive) | –
20 | O=C(CCNS(=O)(=O)c1cccc2nsnc12)Nc1ccc2c(c1)OCCO2 | 90.5% | 96% (inactive) | 90.5% (inactive) | 88.7% (inactive) | 101% (inactive) | 12.9% (inactive) | 88.5% | 101% | -7.95% (inactive) | -1.11% (inactive) | -7.75% (inactive) | -0.065% (inactive) | -3.8% (inactive) | 98.9% (inactive) | 2.37% (inactive) | 4.76% (inactive) | –
